In the supplement of paper PMC7556523:

tested on: Sporothrix brasiliensis CBS 133006; assay: growth inhibition relative to untreated control; higher = more growth inhibition (more antifungal activity), active = 80 or more; extreme values may be limits of the assay; conditions: 1 µM; 48 h
How it was run: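 The reported figure is percent growth inhibition relative to untreated cells, from quadruplicate runs. Yeast-form cells of the reference isolates at 1 x 10^5 CFU/ml were exposed to library compounds at a final 1 μM for 48 h at 35°C in 5% CO2, and growth was assessed by microscopy and spectrophotometric readings.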

Growth inhibition, active:
N=C(N)c1ccc(OCCCCCOc2ccc(C(=N)N)cc2)cc1 93.5%

Growth inhibition, inactive:
CC(C)(C)n1nc(Cc2ccc(F)c(Cl)c2)c2c(N)ncnc21 14.2%
O=C(Nc1ccc2c(c1)B(O)OC2)c1ccccc1C(F)(F)F 13.5%
CCCCc1ccc(C(=O)Nc2nccc3ccccc23)nc1 23.5%
c1ccc2c(c1)CN(CC1CC1)CC1(CCN(Cc3c[nH]c4cnccc34)CC1)O2 1.25%
CCn1cnc2c(Nc3cc(F)cc(F)c3)nc(C#N)nc21 13%
Nc1ncc(-c2ccc(C(F)(F)F)nc2)cc1-c1ccc(C(F)(F)F)nc1 18.2%
O=C(c1[nH]nc2c1CCCC2)N1CCN(Cc2ccc3c(c2)OCO3)CC1 9.75%
CNCCC(Oc1ccc(C(F)(F)F)cc1)c1ccccc1 (centres undefined) 7.75%
O=C(NCc1nnc2n1CCCCC2)c1ccc(-c2ccc(F)cc2)o1 11.2%
NCCN(C(=O)c1ccc(Cl)cc1Cl)c1ccc(OCc2ccc(Cl)cc2)cc1 9.75%
Nc1nccc2ccc(-c3ccc4nccn4c3)cc12 5.5%
NCC(=O)N1CCn2c(nc(-c3ccccc3)c2Nc2ccc3c(c2)OCO3)C1 0%
CCOc1ccccc1C(=O)Nc1cccc(-c2nc3ncccn3c2C)c1 6.75%
CC1CC1C(=O)NC1CCN(CC2(c3ccccc3)CCCCC2)CC1 (centres undefined) 12.8%
CN1CCCN(C(c2ccccc2)c2ccc(Cl)cc2)CC1 (centres undefined) 6%
CCCCN(CCCC)c1c(C#N)cc(S(=O)(=O)Nc2ccccc2)cc1C#N 9.25%
CC(Oc1cccc(Cl)c1)C(=O)Nc1ccc2oc(-c3ccncc3)nc2c1 (centres undefined) 20%
COc1cc(NC(C)CCCN)c2ncccc2c1 (centres undefined) 1%
Cc1nnc(NCc2cccc(Cl)c2)c2ccccc12 3%
C[C@]1(COc2ccc(N3CCC(Oc4ccc(OC(F)(F)F)cc4)CC3)cc2)Cn2cc([N+](=O)[O-])nc2O1 7.25%
CS(=O)(=O)N1CCC(Cn2nc(Cc3cccc4ccccc34)c3c(N)ncnc32)CC1 11.2%
CC(C)(C)C(=O)N(CCCCCCN1C[C@H](O)[C@@H](O)[C@H](O)[C@H]1CO)C1CCCCCC1 6.25%
CC(=O)NC[C@H]1CN(c2ccc(N3CCSCC3)c(F)c2)C(=O)O1 5.5%
CC[C@@H]([C@H](C)O)n1ncn(-c2ccc(N3CCN(c4ccc(OC[C@@H]5CO[C@@](Cn6cncn6)(c6ccc(F)cc6F)C5)cc4)CC3)cc2)c1=O 73%
CC1CCCN(C(=O)C(C)Nc2cc(Cl)ccc2N2CCOCC2)C1 (centres undefined) 11.5%
c1cncc(NCc2ccc(-c3cc4ccncc4cc3OC3CCNCC3)s2)c1 20.8%
N#CCN(CCCCN1CCN(c2ccc(F)cc2)CC1)C(=O)OCc1ccccc1 11.2%
COc1ccc(-c2cnc3ccc(NCc4ccc(S(N)(=O)=O)cc4)nn23)cn1 26.8%
Nc1ncnc2c1c(-c1cnc3ccccc3c1)nn2CC1CCNCC1 13.2%
O=C(c1cc2ccccc2o1)N1CCN(Cc2ccc3c(c2)OCO3)CC1 12.8%
CCOc1ccc(-c2nc(NC(=O)CS(=O)(=O)c3ccccc3)sc2C)cc1 5.25%
O=C(NCc1ccoc1)N1CCN(Cc2ccc3c(c2)OCO3)CC1 7.5%
Cc1ccc(-c2nc(CN(Cc3ccccn3)C(C)C)cs2)o1 24%
COc1ccc(CN2CCOc3ccc(C(C)(O)CN(C)C)cc3C2)cc1C (centres undefined) 1.25%
Cc1nc(-c2cccc(NCc3ccccc3)c2)[nH]c1C 1.25%
N=C(N)Nc1ccc(-c2ccc(-c3ccc(N=C(N)N)c(Cl)c3)o2)cc1Cl 1.75%
O=C(N[C@H](Cc1ccccc1)C(=O)Nc1ccccc1N1CCOCC1)c1cccs1 7%
O=C(Cn1ccnc1[N+](=O)[O-])NCc1ccccc1 13.8%
